Test results taken from PubChem BioAssay AID2685 (National Center for Advancing Translational Sciences (NCATS), 2010).
The whole screen tested about 320,000 compounds, of which about 2,100 (0.66%) were called active. Roughly 53% stayed inconclusive and do not appear here. The call rests on the fitted dose curve; in most records, active means well fitted inhibition curve with a large enough effect in the signal ratio, with a control signal flat (not every such curve was filed as active); inconclusive means small, poorly fitted or top-dose-only effect, or effect the other way, or a change in a side signal; inactive means flat fitted curve, though single readings scatter; the % refers to the signal ratio. The full list was thinned out, with actives kept by preference.

Test: qHTS Assay for Lipid Storage Modulators in Drosophila S3 Cells;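 on cell number change: cells counted by Cell Tracker Red CMTPX staining in the red channel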; on lipid storage change, negative = inhibition: on the % scale 0 is the no-effect control and ±100 the full control effect
Conditions: BODIPY lipid droplet fluorescence, 18-24 h, cells fed with added oleic acid; cell number change: measured here: cell count max response; series mostly up to 46.1 µM
Summary of the method: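 Drosophila S3 cells loaded with oleic acid (400 uM, as added) and compounds at several concentrations; lipid droplets imaged by 488-nm laser-scanning cytometry, 500–530 nm intensity and object ratio to cell channel. Percent activity normalized to 20 uM Triacsin C.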
Potency means the concentration at half of the fitted maximal effect.

Row | SMILES | Potency | cell number change [%] | lipid storage change, negative = inhibition
1 | COCCSc1nnc(NC(=O)C(C)(C)C)s1 | inactive | -0.0656 | 
2 | CCC(=O)Nc1nc(C)c(-c2csc(Nc3cccc(C(=O)O)c3)n2)s1 | inactive | 10.2 | 
3 | CCCC[C@@H]1CNC(=O)C(=O)N1CCc1cc(C(F)(F)F)cc(C(F)(F)F)c1 | inactive | 3.93 | 
4 | COCCCNC(=O)c1c(N)n(/N=C/c2ccccn2)c2nc3ccccc3nc12 | 7.31 µM (active) |  | 
5 | Cc1cc(=O)oc2c(C)c(OCC(=O)N3CC[C@@]4(O)CCCC[C@H]4C3)ccc12 | 16.4 µM (active) | 2.59 | 
6 | Cc1ccc(NC(=O)c2cc(-n3cnnc3)ccc2Cl)cc1 | inactive | -2.68 | 
7 | O=c1c([N+](=O)[O-])c(O)c2cccc3c2n1CCC3 | inactive | -0.265 | 
8 | O=C(O)COc1ccc(/C=N/NC(=O)C(O)(c2ccccc2)c2ccccc2)cc1 | inactive | 7.99 | 
9 | O=C(C1=C(O)C(=O)N(CCc2ccccc2)C1c1cccs1)c1ccco1 (stereo not given) | inactive |  | 
10 | CC(=O)Oc1ccccc1N(C(C)=O)S(=O)(=O)c1ccc(C)cc1 | inactive | -8.62 | 
11 | CCOC(=O)c1cccc(NC(=O)c2ccc(NC(=O)C3CCCO3)cc2)c1 (stereo not given) | 14.6 µM (active) | -4.84 | 
12 | CC(OC(=O)c1nsc(Cl)c1Cl)C(=O)NCc1cccs1 (stereo not given) | 32.6 µM (active) | 2.66 | 
13 | Cc1cccc(N(CC(=O)Nc2ccccc2F)S(C)(=O)=O)c1 | 6.51 µM (active) |  | 
14 | O=C(NCc1cccnc1)Nc1cccc([N+](=O)[O-])c1 | inactive | 6.23 | 
15 | CN(C)c1nc(NCc2ccccc2)nc(N/N=C/c2ccc(Br)cc2)n1 | inactive | -3.42 | 
16 | CC(=O)c1cccc(NC(=O)CSc2nnc(-c3ccncc3)o2)c1 | inactive | 13.1 | 
17 | CCC1CN(C(=O)N2CCC(C(=O)NCc3cc(OC)c(OC)c(OC)c3)CC2)c2ccccc2O1 (stereo not given) | inactive | -18 | 
18 | CC1=NN(C(N)=S)C(=O)C1N=Nc1ccccc1Cl (stereo not given) | 6.51 µM (active) | -28.8 | 
19 | COc1cccc(CNC(=O)CCCn2ncn3c(cc4occc43)c2=O)c1 | inactive | -2.59 | 
20 | CCCCC(C(=O)N/N=C/c1ccccn1)C(=O)N/N=C/c1ccccn1 | inactive | 2.01 | 
21 | Cn1c(SCC(=O)N2CCc3ccccc3C2)nnc1-c1ccncc1 | inactive | 6.69 | 
22 | CN(C)C(=O)c1cc(C(=O)c2c(F)cccc2F)c[nH]1 | inactive | -8.76 | 
23 | COC(=O)c1ccc(-n2c(C)ccc2-c2ccccc2)cc1 | inactive |  | 
24 | CCOc1cc(C2C(C(=O)c3ccc(C)o3)=C(O)C(=O)N2CCc2ccccc2)ccc1O (stereo not given) | inactive |  | 
25 | CN1CCN(CCC(=O)Nc2ccc(F)c(F)c2)CC1 | inactive | -0.365 | 

Row | SMILES | Potency | cell number change [%] | lipid storage change, negative = inhibition
26 | O=C(c1ccc2c(c1)OCO2)C1CCCN(Cc2cc(F)ccc2-n2cccn2)C1 (stereo not given) | inactive | 10 | 
27 | COc1cccc(C(=O)N2CCN(C(=O)C3COc4ccccc4O3)CC2)c1 (stereo not given) | inactive |  | 
28 | c1ccc(-n2nnnc2Oc2cccc3cccnc23)cc1 | inactive |  | 
29 | NC(=O)c1ccc(NC(=O)C#Cc2ccccc2)cc1 | inactive |  | 
30 | O=C(NCc1ccccn1)c1ccc2c(=O)n3nc(Nc4ccccc4)sc3nc2c1 | 4.11 µM (active) |  | 
31 | Nc1cnc(Br)cc1Br | inactive | -3.4 | 
32 | CN(C)c1ccc(CN(C(=O)c2cccs2)C2CCS(=O)(=O)C2)cc1 (stereo not given) | inactive | 15.9 | 
33 | CC(=O)NCC(=O)NC1CCCc2c1cnn2-c1ccc(C(C)(C)C)cc1 (stereo not given) | inactive |  | 
34 | O=C(NCCNC(=O)c1ccccc1Br)c1ccccc1Br | inactive | 13.7 | 
35 | COc1ccc(-c2csc(Nc3ccccc3)[n+]2CC(O)c2ccc([N+](=O)[O-])cc2)cc1 (stereo not given) | inactive | -3.41 | 
36 | CCOC(=O)c1ccc(NC(=S)NNC(=O)c2cc(-c3cccnc3)nc3ccccc23)cc1 | inactive | -10.9 | 
37 | Cc1cccc(NC(=O)CSc2nc3ccccc3o2)c1 | inactive |  | 
38 | O=c1cc(N2CCc3ccccc3C2)[nH]c(=O)n1-c1ccc(Br)cc1 | inactive |  | 
39 | CC(C)Oc1ccc(C(=O)N2CCN(C(=O)c3ccco3)CC2)cc1 | inactive | 19.8 | 
40 | COCCNC(=O)Cn1nc(-c2ccccc2C)ccc1=O | inactive | 8.76 | 
41 | COCCN(CC1CCCN(C2Cc3ccccc3C2)C1)C(=O)CCC(F)(F)F (stereo not given) | inactive | 20.2 | 
42 | N#Cc1ccc(-c2csc(-c3ccno3)n2)cc1 | inactive | 9.9 | 
43 | O=C(Nn1cnc2ccccc2c1=O)c1ccccc1F | inactive | -5 | 
44 | Cc1ccc(SCc2ccc(C(=O)NCc3cccnc3)cc2)cc1 | inactive | 5.01 | 
45 | CC(C)C(=O)Nc1ccc(C(=O)N2CCN(C(=O)c3ccco3)CC2)cc1 | 4.61 µM (active) | 6.86 | 
46 | CC1CN(C(=O)COC(=O)c2cc(Cl)ccc2Cl)CC(C)O1 (stereo not given) | inactive | -5.44 | 
47 | Cc1c(C(=O)NCc2c(F)cc(F)cc2F)oc2ccc(S(=O)(=O)N3CCOCC3)cc12 | 2.91 µM (active) | -3.48 | 
48 | Cc1cccn2c(=O)c3cc(C(N)=S)c(=N)n(CCCOC(C)C)c3nc12 | 9.2 µM (active) | 3.82 | 
49 | CCC(CC)C(=O)Nc1nnc(S(=O)(=O)N2CCCc3ccccc32)s1 | inactive | -8.08 | 
50 | COc1ccc(C(C)=O)cc1COC(=O)CNC(=O)c1ccc(Cl)cc1 | inactive | -0.097 | 

Row | SMILES | Potency | cell number change [%] | lipid storage change, negative = inhibition
51 | Cc1ccc(C(=O)Nc2ncc([N+](=O)[O-])s2)cc1 | 23.1 µM (active) | -15.4 | 
52 | O=C(C1CCC1)N1CCc2cc(S(=O)(=O)N3CCN(c4ccccn4)CC3)ccc21 | inactive | -12.3 | 
53 | Cc1ccc(NC(=O)N(CCC(=O)O)Cc2ccccc2)cc1 | inactive |  | 
54 | O=C(NCCN1CCOCC1)c1ccncc1 | inactive | -7.07 | 
55 | Cc1ccc(-n2c3c(c(=O)[nH]c2=O)C(NS(=O)(=O)c2ccc(C)cc2)(C(F)(F)F)C(=O)N3)cc1 (stereo not given) | inactive | -0.886 | 
56 | Cc1ccc(C(=O)N[C@H](C(=O)OCc2nnc(-c3ccccc3)o2)C(C)C)cc1 | inactive | -21.1 | 
57 | CCOC(=O)C1CCN(c2cc3c(cc2NC(=O)c2ccccc2)n(C)c(=O)n3C)CC1 | 3.66 µM (active) |  | 
58 | COCCNc1nc(CSc2ccccc2)nc2sc(C)c(C)c12 | inactive | 2.1 | 
59 | CCc1ccc(NC(=S)N(CCN2CCOCC2)Cc2ccccc2F)cc1 | inactive | 13.9 | 
60 | COc1cc(C2CC(c3cccs3)=NN2C(=O)CCl)ccc1OC(F)F (stereo not given) | 11.6 µM (active) | 6.96 | 
61 | O=C(NCc1cccc(Cl)c1)c1cccc(C(F)(F)F)c1 | inactive | -1.35 | 
62 | COC(=O)CNC(=O)CSc1nc(N)cc(=O)[nH]1 | inactive | -9.53 | 
63 | CC1(C(=O)NCc2ccccc2)Oc2ccccc2NC1=O (stereo not given) | 23.1 µM (active) | -4.11 | 
64 | Cc1cccc(NC(=O)CCN2CCCCC2)c1 | inactive | 8.73 | 
65 | COc1ccc(NC(=O)CCCNC(=O)Cn2cnc3sc(C)c(C)c3c2=O)cc1OC | inactive | 19.7 | 
66 | O=C(CCN1CCCCCC1)Nc1ccc(F)cc1 | inactive | -3.75 | 
67 | CC(=O)NC(Cc1cccc(C)c1)C(=O)NC1CCN(C(=O)NCc2ccccc2)CC1 (stereo not given) | inactive | 5.24 | 
68 | CCOc1cc(C(=O)N2CCC(CC3CC(c4cccc(Br)c4)=NO3)(C(=O)NCC3CCCCC3)CC2)cc(OCC)c1OCC (stereo not given) | 2.06 µM (active) | 23.9 | 
69 | CCOc1ccc2nc(SCC(=O)Nc3ccc4c(c3)OCCO4)[nH]c2c1 | inactive | -1.86 | 
70 | O=[N+]([O-])c1ccc(N/N=C/c2sc(N3CCOCC3)nc2-c2ccccc2)c(S(=O)(=O)Nc2ccccc2Cl)c1 | 1.03 µM (active) |  | 
71 | Cc1ccccc1N(Cc1cc(=O)[nH]c2ccccc12)C(=O)CCl | inactive | 13.2 | 
72 | Cc1ccc(NC(=O)C(C)Sc2nnc(C)n2CC2CCCO2)cc1 (stereo not given) | inactive | 11.7 | 
73 | CCCCCCC(=O)NN1CCN(C)CC1 | 25.9 µM (active) | -18.7 | 
74 | CN1CCN(C2=NC(=O)/C(=C/c3ccccc3OS(=O)(=O)c3ccccc3)S2)CC1 | inactive | 6.94 | 
75 | COc1cccc(NC(=O)c2oc3ccc(S(=O)(=O)N4CCOCC4)cc3c2C)c1 | inactive | 4.15 | 

Row | SMILES | Potency | cell number change [%] | lipid storage change, negative = inhibition
76 | O=S(=O)(Nc1ccncc1)c1ccc(Cl)cc1 | 10.3 µM (active) | -14.9 | 
77 | C=CCn1c(SC(F)F)nc2scc(-c3ccco3)c2c1=O | 0.058 µM (active) | 0.451 | 
78 | COC(CNC(=O)c1ccc(N2CCC3(CC2)OCCO3)c([N+](=O)[O-])c1)OC | inactive | -9.81 | 
79 | O=C(O)CN1CCCC1=Nc1ccccc1 | inactive | 7.34 | 
80 | Cc1ccsc1C(=O)OCC(=O)NC1CCCC1 | 0.517 µM (active) | -11 | 
81 | COc1cc(C(=O)NCCC2=CCCCC2)ccc1OC1CCN(C(C)=O)CC1 | inactive | 8.8 | 
82 | O=C(Nc1ccccc1)N1CCN(c2nc3ccccc3s2)CC1 | inactive |  | 
83 | CCOCCCNC(=O)Cn1cc2c(n1)CCCC2 | inactive | 13.2 | 
84 | CCC1=C(OC(=O)N(CC)CC)N2C(=O)OC(=NCc3ccccc3)[C@]2(C)[C@H]2C1=CC[C@H]1C(=O)N(c3ccccc3)C(=O)[C@H]12 | inactive | 11.7 | 
85 | COc1ccc(/C=C2\SC(=Nc3ccccc3OC)NC2=O)cc1 | inactive | -11.5 | 
86 | CC(=O)Nc1cccc(-c2nn[nH]n2)c1 | inactive | 9.02 | 
87 | NC(=O)C1CCN(CC(=O)Nc2ccccn2)CC1 | inactive |  | 
88 | CCCS(=O)(=O)c1nc(S(=O)(=O)c2ccc(C)cc2)c(NCCCN(C)C)s1 | inactive | 6.73 | 
89 | CCc1ccccc1NC(=O)COC(=O)c1cccs1 | inactive | -3.91 | 
90 | Cc1ccc(-c2c(C(=O)Nc3ccccc3C)c(C)[nH]c(=S)c2C#N)o1 | inactive | 5.19 | 
91 | COCCCNC(=S)Nc1ccc2nc(N3CCOCC3)cc(C)c2c1 | inactive | 0.741 | 
92 | COCCSc1nnc(NC(=O)COC)s1 | 25.9 µM (active) | -16.2 | 
93 | COc1ccc(C(C)=O)cc1COc1ccc(F)cc1 |  | -1.38 | 21.6% [at 9.22 µM] (inactive)
94 | COc1ccc(NC(=O)CSc2nc3ccccc3nc2N2CCCC2)cc1 | inactive | -11.5 | 
95 | CC(=O)Nc1ccc(NC2=CC(=O)CC(C)(C)C2)cc1 | inactive |  | 
96 | C=C1CCN(C(C(=O)OC)C(C)C)S(=O)(=O)c2ccccc21 (stereo not given) | inactive | 0.159 | 
97 | COc1ccc(NC(=O)C#Cc2ccccc2)cc1 | 0.92 µM (active) | -23.3 | 
98 | FC(F)(F)c1cc(C(F)(F)F)c2ccc(N3CCOCC3)nc2n1 | inactive | 4.12 | 
99 | NC(=O)N/N=C(/CCCCCC/C(=N\NC(N)=O)c1ccccc1)c1ccccc1 | inactive | 2.15 | 
